Inconclusive results are not listed. A number with no mark means an inactive call. Calls of active or inactive are those of the source. Calls come from the whole dose curve; as a rule, active = well fitted curve in the direction sought with a large enough effect; inconclusive = small, poorly fitted or top-dose-only effect, or another doubt; inactive = no such curve, though single readings can be large; an effect the other way counts as inactive or inconclusive.

Test [1] addresses Lysine-specific demethylase 5B (Homo sapiens) (UniProt Q9UGL1). The test is described as follows: Optimization screen for KDM5B Histone Demethylases FDH coupled qHTS against the LOPAC library (AID 1347166). Note: 0% is about no effect. The following applies: KDM5B demethylation, FDH-coupled NADH fluorescence (FDH is formaldehyde dehydrogenase); at 57.5 µM (top of the series). In short, it runs like this: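 KDM5BDeltaAP (200nM final) preincubated 10 min with compound, then 12.5uM H3K4Me3, 25uM a-ketoglutarate, ascorbate, Fe(II), NAD+ and FDH added; 50mM HEPES pH 7.5, 0.01% Tween-20. NADH fluorescence (340/450 nm) change over 30 min, room temperature.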
For orientation: Quantitative high-throughput screening tests each substance at several concentrations.

Test [2] can be described thus: ZIKV-mCherry secondary qHTS for Zika virus inhibitors (AID 1347158). Note: potency is the fitted concentration of half-maximal effect. The following applies: Vero cells, ZIKV-mCherry infection imaging, 48-72 h; series mostly up to 49.2 µM. An outline of the steps: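 After overnight seeding at 37 °C, Vero cells receive compound and then ZIKV-mCherry (MOI 1). Following 48-72 h infection, cells are fixed, counterstained with Hoechst, and imaged; percent infected cells is derived from an mCherry intensity cut-off of 450 RFU.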

A short description of test [3]: Confirmatory screen NINDS Rhodamine qHTS for Zika virus inhibitors (AID 1347161). Note: nearly all actives have a fitted effect of over 60% in size. Note: potency is the fitted concentration of half-maximal effect. The following applies: purified enzyme assay, Rhodamine110 substrate fluorescence, 15 min; series mostly up to 114 µM. In short, it runs like this: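 qHTS dose-response: 25 nM linked protease, pH 8.0 Tris/Tween buffer, cpd titration, 15 min RT preinc, 1.5 microM Rhod110 peptide, 15 min reaction (~15% conversion), Ex480/Em540; 4-parameter Hill fit.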

Test [4] deals with Zika virus NS2B-NS3 protease (linked). The test is described as follows: 384 well plate NINDS AMC confirmatory qHTS for Zika virus inhibitors (AID 1347163).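 Note: fluorescence of AMC released from Ac-VKTGKR-AMC peptide cleaved by the protease; top concentration of the series differs between compounds; 0% = no-inhibitor control and -100% = no-enzyme control; nearly all actives have a fitted effect of over 50% in size.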 The following applies: Recombinant NS2B-NS3 protease, Ac-VKTGKR-AMC fluorescence; series mostly up to 100 µM. In short, it runs like this: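 Linked protease 5/30/60 nM final; cpds up to 1 mM final, ~15 min preinc. Substrate Ac-VKTGKR-AMC 30 microM final. RT, dark, 25 min; FI ex 355/em 460; normalized to no-enzyme/no-inhibitor ctrls.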

Test [5] relates to Zika virus NS2B-NS3 protease (linked construct). The test is described as follows: 384 well plate NINDS Rhodamine confirmatory qHTS for Zika virus inhibitors (AID 1347164).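 Note: fluorescence from protease cleavage of Ac-LKRR-rhodamine 110 substrate; nearly all actives have a fitted effect of over 65% in size.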 Note: potency is the fitted concentration of half-maximal effect. The following applies: rhodamine-110 peptide substrate fluorescence; series mostly up to 100 µM. In short, it runs like this:
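Linked NS2B-NS3 protease (final 5, 30 or 60 nM) preincubated ~15 minutes with compounds, then 10 microM Ac-LKRR-Rhodamine 110 added. Fluorescence (485/538 nm) read after 25 minutes at room temperature, normalized to no-enzyme and no-inhibitor controls.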

Test [6] in a line: Vero cells viability qHTS for Zika virus inhibitors (AID 1347167). Note: % is set by controls: 0 for no effect and ±100 for the full control effect. The following applies: cytotoxicity counter-screen (Zika); series mostly up to 45.9 µM. An outline of the steps: (§1)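 Cells seeded at 2.5 x 10^5 cells/mL in DMEM with 4% FBS and attached overnight at 37 degrees C, then exposed to compound for 24 to 48 hours. Viability read as ATP content by CellTiter Glo luminescence.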

Test [7] is described as follows: HepG2 cells viability qHTS for Zika virus inhibitors (AID 1347168). Note: % is set by controls: 0 for no effect and ±100 for the full control effect. The following applies: Zika counter-screen; series mostly up to 45.9 µM. In short, it runs like this: as §1
Test [8] in a line: Tertiary RLuc qRT-PCR qHTS assay for Zika virus inhibitors (AID 1347169). Note: top concentration of the series differs between compounds; % is set by controls: 0 for no effect and ±100 for the full control effect; nearly all actives have a fitted effect of over 55% in size. The following applies: infected Vero cells, reporter luminescence, 48-72 h; series mostly up to 45.9 µM. In short, it runs like this:
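Vero cells (1,000/well) infected with recombinant ZIKV-RLuc (Cambodian) at MOI 1-2 after compound addition, 48-72 hrs at 37 degrees C. Live-cell Renilla luciferase substrate added; luminescence read after 1-1.5 hrs.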
On the technique in general: Quantitative PCR measures a nucleic acid by following its amplification.

Chain of Lysine-specific demethylase 5B (Homo sapiens) (Q9UGL1 whole entry, looked up): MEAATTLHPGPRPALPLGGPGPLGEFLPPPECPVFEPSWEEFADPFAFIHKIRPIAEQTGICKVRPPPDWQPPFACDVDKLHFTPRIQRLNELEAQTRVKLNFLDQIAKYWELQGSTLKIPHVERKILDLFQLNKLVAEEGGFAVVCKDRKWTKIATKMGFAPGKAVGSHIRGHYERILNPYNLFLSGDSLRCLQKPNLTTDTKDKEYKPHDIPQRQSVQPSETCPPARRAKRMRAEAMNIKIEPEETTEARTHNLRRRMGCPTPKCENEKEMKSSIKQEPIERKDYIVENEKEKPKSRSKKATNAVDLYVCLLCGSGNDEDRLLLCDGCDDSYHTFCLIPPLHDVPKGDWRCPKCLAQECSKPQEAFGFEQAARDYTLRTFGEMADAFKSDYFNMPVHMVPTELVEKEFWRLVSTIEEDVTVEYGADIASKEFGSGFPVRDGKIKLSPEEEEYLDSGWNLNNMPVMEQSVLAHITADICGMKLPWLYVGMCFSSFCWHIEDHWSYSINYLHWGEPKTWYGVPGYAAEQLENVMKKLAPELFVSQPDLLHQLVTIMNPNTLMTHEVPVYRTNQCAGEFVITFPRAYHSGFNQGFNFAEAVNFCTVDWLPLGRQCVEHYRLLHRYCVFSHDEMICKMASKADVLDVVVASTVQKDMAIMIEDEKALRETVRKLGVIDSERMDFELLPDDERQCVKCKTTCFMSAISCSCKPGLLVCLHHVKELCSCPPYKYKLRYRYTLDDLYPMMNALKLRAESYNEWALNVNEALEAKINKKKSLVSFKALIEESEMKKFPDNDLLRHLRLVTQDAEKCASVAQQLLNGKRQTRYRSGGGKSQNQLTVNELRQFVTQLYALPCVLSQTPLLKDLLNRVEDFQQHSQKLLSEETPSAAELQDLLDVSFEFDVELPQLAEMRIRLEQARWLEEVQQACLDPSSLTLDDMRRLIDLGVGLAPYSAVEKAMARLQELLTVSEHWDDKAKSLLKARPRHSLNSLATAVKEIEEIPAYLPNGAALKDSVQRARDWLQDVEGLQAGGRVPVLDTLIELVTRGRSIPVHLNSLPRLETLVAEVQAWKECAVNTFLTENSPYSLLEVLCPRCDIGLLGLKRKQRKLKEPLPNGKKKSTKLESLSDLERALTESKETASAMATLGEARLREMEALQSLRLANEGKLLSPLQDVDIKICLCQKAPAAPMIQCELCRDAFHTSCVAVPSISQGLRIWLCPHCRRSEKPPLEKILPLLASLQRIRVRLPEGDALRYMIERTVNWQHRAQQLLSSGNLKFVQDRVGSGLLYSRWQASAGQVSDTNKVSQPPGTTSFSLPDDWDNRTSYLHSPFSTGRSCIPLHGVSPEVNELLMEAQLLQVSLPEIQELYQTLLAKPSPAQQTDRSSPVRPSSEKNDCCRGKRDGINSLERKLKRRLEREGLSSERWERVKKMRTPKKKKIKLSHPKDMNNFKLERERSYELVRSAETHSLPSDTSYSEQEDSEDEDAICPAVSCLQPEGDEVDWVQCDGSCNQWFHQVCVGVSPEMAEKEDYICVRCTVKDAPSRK

Turning to `CO/N=C(\C(=O)N[C@@H]1C(=O)N2C(C(=O)O)=C(CSc3nc(=O)c(O)nn3C)CSC12)c1csc(N)n1` (stereo partly specified), in test [1], the activity, negative = inhibition was -14.3%.
On to `COc1cc(CNC(=O)CCCCCCC(C)C)ccc1O`, for which the activity, negative = inhibition in test [1] was -17%.
For `Cc1ccccc1/C=C/C1=NCCN1`, the activity, negative = inhibition in test [1] was -11.5%.
With `CN1CCC2(CCN3CCc4c(oc5ccccc45)C3C2)N(C)C1=O` (stereo unspecified), in test [1], the activity, negative = inhibition was -3.3%.
For the compound `c1ccc(C(NCc2cccnc2)(c2ccccc2)c2ccccc2)cc1`, in test [1], the activity, negative = inhibition is -13.8%.
With `C/C(=C\c1ccc(C(=O)O)cc1)c1ccc2c(c1)C(C)(C)CCC2(C)C`, the Potency in test [2] is 7.94 µM (active); in test [3], 1.56 µM (active). For the same compound, the Potency entry in test [4], in test [5] and in test [6] was “inactive” in each case. Also, in test [7], the outcome was inactive.
Regarding `COc1cc(/C=C(\C#N)C(=O)Nc2nnc(C(F)(F)F)s2)ccc1OCc1ccc(C(F)(F)F)cc1C(F)(F)F`, the Potency in test [3] is 1.75 µM (active); in test [5], 14.1 µM (active). The Potency result in test [4] was “inactive”. The result in test [7] was inactive.
For the compound `Cn1cc(C(F)(F)F)nc1-c1ccc(OCC(O)CNCCOc2ccc(O)c(C(N)=O)c2)cc1` (stereo unspecified), the Potency result in test [3], in test [6] and in test [8] was “inactive” throughout. For the same compound, the activity, negative = inhibition in test [1] is -27.4%. The outcome in test [7] was inactive.
With `NC(=O)CC[C@H](N)C(=O)O`, the activity, negative = inhibition in test [1] was -1.79%.
Turning to `CCCCCCCCCCC(C)(C)C(=O)Nc1c(OC)cc(OC)cc1OC`, the activity, negative = inhibition in test [1] was -22.8%.
Consider `COc1ccccc1N1CCN(CCCNc2c(C)c(=O)n(C)c(=O)n2C)CC1`, for which the Potency result in test [3], in test [6] and in test [8] was “inactive” in each case. Moreover, the activity, negative = inhibition in test [1] is -1.72%. In addition, in test [7], the call was inactive.
As to `CCCC[C@@]1(C2CCCC2)Cc2cc(OCC(=O)O)c(Cl)c(Cl)c2C1=O`, the Potency in test [3] was 7.82 µM (active). Also, the activity, negative = inhibition in test [1] was -4.31%. The Potency entry in test [6] is “inactive”. Further, in test [7], the result was inactive.

(Values after PubChem BioAssay (NCATS).)
